# Screens as filed in PubChem BioAssay.
# ALDH1A1 inh: qHTS Assay for Inhibitors of Aldehyde Dehydrogenase 1 (ALDH1A1); Aldehyde dehydrogenase 1A1 (Homo sapiens), P00352; Purified ALDH1A1, NADH fluorescence, propionaldehyde substrate; Potency, µM (series often up to 75.3 µM), without a hit: at the top dose activity, negative = inhibition, actives largely listed as inhibitors; hit rate 7.3% among 220,000; active = well fitted inhibition curve with a large enough effect, not every such curve was filed as active; inconclusive = small, poorly fitted or top-dose-only effect, or another doubt; inactive = no such curve, though single readings can be large or run the other way;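 also: potency is read from the fitted curve at half-maximal effect; plate controls were no enzyme wells and a reference inhibitor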
# Target sequence (P00352 whole entry, looked up): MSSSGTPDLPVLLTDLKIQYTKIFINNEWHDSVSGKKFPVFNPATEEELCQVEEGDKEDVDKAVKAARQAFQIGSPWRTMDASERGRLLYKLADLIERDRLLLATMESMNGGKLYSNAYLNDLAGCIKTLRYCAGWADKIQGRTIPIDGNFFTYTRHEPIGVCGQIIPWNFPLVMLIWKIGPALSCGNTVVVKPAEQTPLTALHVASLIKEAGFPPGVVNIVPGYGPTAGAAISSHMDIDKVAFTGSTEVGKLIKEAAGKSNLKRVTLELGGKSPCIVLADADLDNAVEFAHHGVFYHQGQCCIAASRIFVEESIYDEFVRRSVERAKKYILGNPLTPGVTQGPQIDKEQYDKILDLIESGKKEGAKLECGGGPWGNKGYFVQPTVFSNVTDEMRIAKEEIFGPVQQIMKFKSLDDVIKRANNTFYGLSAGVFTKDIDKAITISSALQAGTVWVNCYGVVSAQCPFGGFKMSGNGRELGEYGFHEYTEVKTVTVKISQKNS
# HTT aggregate: qHTS Multiplex Assay to Identify Dual Action Probes in a Cell Model of Huntington: Aggregate Formation (GFP) | PC12 HttQ103-GFP aggregates, Acumen cytometry, 40 h | Potency, µM (series often up to 46.1 µM), for inactives: at the highest dose activity change, negative = inhibition, actives largely listed as inhibitors | hit rate 1.1% among 220,000 | AID 1688, 2009; also: potency is read from the fitted curve at half-maximal effect; % is scaled to controls: 0 for no effect and ±100 for the full control effect; nearly all actives have a fitted effect of over 60% in size
#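 Steps: seed 1500 PC12 HTTQ103-GFP cells/well; add tebufenozide, 100 nM final; add compound titration; add ATPLite reagent; quantify GFP aggregates by laser scanning cytometry.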
# HTT ATP protect: qHTS Multiplex Assay to Identify Dual Action Probes in a Cell Model of Huntington: Cytoprotection (ATP); Potency, µM (top dose mostly 56.4 µM), inactives show cytoprotection (ATP increase), hits mostly activators; hit rate 0.14% among 230,000; PC12 HTT-Q103 induced, cytoprotection, ATP luminescence, 40 h; AID 1471, 2008; also: potency is read from the fitted curve at half-maximal effect; % of control where 0% means no effect; nearly all actives have a fitted effect of over 45% in size
#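 Huntington model: PC12 line, ecdysone-inducible HTTQ103 exon1–GFP, tebufenozide 100 nM. Test articles in a dose series. Endpoint luminescence from cellular ATP.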
# IMPase inh: qHTS Assay for Identifying the Cell-Membrane Permeable IMPase Inhibitors; AID 901, 2007; inhibition (IP1 accumulation), % at 46.1 µM; Inositol monophosphatase 1 (Rattus norvegicus), P97697; 120,000 tested, under 10 active; CHO-M1 cells, IP1 accumulation, HTRF TR-FRET ratio; active = well fitted curve in the direction sought with a large enough effect in the signal ratio, not every such curve was filed as active; inconclusive = small, poorly fitted or top-dose-only effect, or a change in a side signal; inactive = no such curve, though single readings can be large or run the other way; the % refers to the signal ratio;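 also: cells stimulated with carbachol in lithium chloride buffer; plate controls were DMSO basal wells for no effect and reference inhibitor wells for full effect; higher means more IMPase inhibition seen as more IP1 and lower FRET ratio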
#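 Measured: the HTRF emission ratio (665/620 nm) plus the 620 nm donor channel, each fitted to the Hill equation to give AC50. Cells were CHO-M1 given compounds up to 46 uM and a 30 min carbachol stimulation at 37C.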
# HPGD inh: qHTS Assay for Inhibitors of HPGD (15-Hydroxyprostaglandin Dehydrogenase) | 15-hydroxyprostaglandin dehydrogenase [NAD(+)] (Homo sapiens), P15428 | purified HPGD, NADH fluorescence kinetic, PGE2 substrate | Potency, µM, inactives show top-dose activity change, negative = inhibition, most hits filed as inhibitors | hit rate 4.3% among 150,000 | AID 894, 2007; active = well fitted inhibition curve with a large enough effect, not every such curve was filed as active; inconclusive = small, poorly fitted or top-dose-only effect, or another doubt; inactive = no such curve, though single readings can be large or run the other way; also: potency is read from the fitted curve at half-maximal effect; % is scaled to controls: 0 for no effect and ±100 for the full control effect
# Target sequence (P15428 whole entry, looked up): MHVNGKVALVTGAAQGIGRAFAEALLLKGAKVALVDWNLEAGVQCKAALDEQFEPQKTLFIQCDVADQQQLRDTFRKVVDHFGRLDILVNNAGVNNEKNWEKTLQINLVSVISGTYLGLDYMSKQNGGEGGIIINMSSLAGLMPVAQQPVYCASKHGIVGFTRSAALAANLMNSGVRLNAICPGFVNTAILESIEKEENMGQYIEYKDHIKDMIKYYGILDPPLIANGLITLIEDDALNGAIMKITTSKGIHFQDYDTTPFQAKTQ
#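 20 nM HPGD preincubated 15 min at room temperature with compound in 50 mM Tris-HCl pH 8, 0.01% Tween 20. Started with 1 mM NAD+ and 30 uM prostaglandin E2; NADH fluorescence (360/450 nm) read 5 times over 30-s intervals, last minus first.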
# IMPase Li inh: qHTS Assay for Identifying the Cell-Membrane Permeable IMPase Inhibitors: Potentiation with Lithium; CHO-M1 cells, IP1 TR-FRET (IP-One), carbachol + lithium; Potency, µM (doses to about 59.4 µM), without a hit: at the top dose activity, negative = IMPase inhibition, actives largely listed as inhibitors; hit rate 0.35% among 210,000; AID 1457, 2008;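 also: IP1 builds up when IMPase is blocked and the TR-FRET signal falls; potency is read from the fitted curve at half-maximal effect; plate controls were basal vehicle for no effect and high inhibitor control for full effect; nearly all actives have a fitted effect of over 50% in size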
#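 CHO cells stably expressing M1 receptor (2000/well, cultured 16–30 h) treated 30 min at 37C with compound plus low lithium. Cytosolic IP1 by TR-FRET (665/620 ratio and 620 channel) after 10 min lysis; AC50 by Hill fit.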
# An asterisk follows results filed as active; ? = inconclusive; nt = no result given; [ ] = dose if it differs, or a comment. Compounds with a hit are over-represented: about 9.4% of the library has one in this group of screens. Unless noted, calls follow the shape of the dose curve; as a rule, active = well fitted curve in the direction sought with a large enough effect; inconclusive = small, poorly fitted or top-dose-only effect, or another doubt; inactive = no such curve, though single readings can be large; an effect the other way counts as inactive or inconclusive.
SMILES,ALDH1A1 inh,HTT aggregate,HTT ATP protect,IMPase inh,HPGD inh,IMPase Li inh
Cc1noc(C)c1C(=O)N1CCC(CO)(Cc2ccccc2)CC1,4µM*,-7%,-18%,nt,nt,25%
CC(=O)NCCc1nc2ccccc2n1Cc1ccccc1,1%,-9%,-15%,7,-7%,-9%[38.3 µM]
NC(=O)COC(=O)CCSc1ccc(Cl)cc1,15%,?,14µM*,nt,nt,-2%
COC(=O)c1cc2occc2n1Cc1c(F)cccc1Cl,13µM*,12%,-12%,12,-28%,38%[38.3 µM]
O=C(c1cccc(C(F)(F)F)c1)C1CCCN(C(=O)CCCn2cncn2)C1 (stereo not drawn),1%,19%,-18%,nt,nt,2%
Cc1ccccc1C(=O)N1CCN(c2ccc(NC(=O)c3ccco3)cc2Cl)CC1,?,13µM*,-25%[10 µM],7,?,29%[38.3 µM]
CCOC(=O)C1CCCCN1Cc1cc(OC)ccc1OC (stereo not drawn),16µM*,2%[9.22 µM],7%,5,-5%,-4%[38.3 µM]
CC1CCC(NC(=S)NCCN(C)C)CC1 (stereo not drawn),1.6µM*,12%,-16%,nt,nt,12%
CN1CCN(CCCCOc2ccc(F)cc2)CC1,?,-13%,3%,-9,?,-16%[38.3 µM]
C=CCn1c2ccccc2c2nnc(SCC(=O)NC(C(=O)OC)C(C)C)nc21 (stereo not drawn),20µM*,3%,-17%,4,20µM*,22%[38.3 µM]
CCCNc1sc(S(=O)(=O)CCC)nc1S(=O)(=O)c1ccc(C)cc1,10µM*,4%,nt,nt,nt,10%
N#Cc1c(-c2ccc3c(c2)OCO3)ccn2nc(-c3cccc(C(F)(F)F)c3)nc12,?,?,-1%,11,?,13µM*
c1ccc(CSc2nnc(-c3cccnc3)o2)cc1,-3%,?,3%[10 µM],?,-24%,-5%
Cc1cccc(-c2nc3c(cnn3-c3ccccc3)c(=O)n2-c2cccc(Cl)c2)c1,nt,nt,nt,2,nt,nt
O=C(Nc1ncc(Cc2ccc(SC(F)F)cc2)s1)c1ccc(OC(F)F)cc1,?,-22%,nt,nt,-29%,?
O=C(N/N=C/c1sc(=O)n(-c2ccccc2)c1Cl)c1ccccc1,16µM*,12%,-14%[10 µM],nt,-10%,5%
COc1cc(/C=C/c2nc3ccccc3s2)cc(OC)c1O,?,?,nt,nt,nt,-18%
O=C(c1ccc(S(=O)(=O)c2ccccc2Cl)c([N+](=O)[O-])c1)N1CCCCCC1,?,?,2%[10 µM],10,25µM*,9%
CS(=O)(=O)Nc1cccc(-c2ccc3ncnc(N4CCOCC4)c3c2)c1,6%,nt,-87%,nt,nt,11%
CN1CCN(c2ncc3nc(CCc4ccccc4)c(=O)n(CCC#N)c3n2)CC1,?,nt,5%,nt,?,5%
CCOC(=O)C1=C(C)NC2=C(C(=O)CCC2)C1c1ccc(N(C)C)cc1 (stereo not drawn),28µM*,-21%,2%,-13,-1%,36%[38.3 µM]
Cc1ccc(-c2nnc3c4ccccc4c(-c4ccccc4)nn23)cc1,nt,nt,nt,6,nt,nt
O=C(O)c1ccc(CNc2ccccc2C(=O)O)cc1,?,-15%,2%[10 µM],-5,?,10µM*
O=C(/C=C/c1cccc(Br)c1)NCC1CCCCC1,11µM*,2%,-5%[10 µM],9,-22%,28%
O=C(Cn1cnc2ccccc21)OCC(=O)N1CCc2ccccc2C1,28µM*,17%,14%,17,-14%,15%[38.3 µM]
SMILES,ALDH1A1 inh,HTT aggregate,HTT ATP protect,IMPase inh,HPGD inh,IMPase Li inh
CN(C)c1ncc2nc(-c3ccccc3)c(=O)n(C3CC3)c2n1,?,nt,-81%,nt,?,-2%
CCOC(=O)Cn1c(=NC(=O)c2nc3ccccc3s2)sc2cc(S(N)(=O)=O)ccc21,?,10%,30%[10 µM],nt,?,10µM*
CC1=CC2=C(OC1N(C)C)c1cccc3cccc(c13)C2=O (stereo not drawn),2.2µM*,3%,27%,?,-12%,-22%[38.3 µM]
CCOC(=O)Cc1c(C)nc2c(-c3ccc(Cl)cc3)c(C)[nH]n2c1=O,?,18µM*,-68%,2,?,3%[38.3 µM]
Cc1cccc(CN2CCN(CC(=O)N3CCCC3)C2=O)c1,9%,27%,22%[10 µM],-8,2%,15%[38.3 µM]
NC1=C2NC=N[C@@H]2N(C/C=C\c2ccccc2)C=N1,-13%[13.5 µM],nt,-10%[10 µM],nt,-8%,-9%
Cc1cc2cc(C)c3nnc(SCC(=O)Nc4ccc(S(=O)(=O)N5CCCCC5C)cc4)n3c2cc1C (stereo not drawn),?,-16%,-12%[10 µM],nt,-12%,-2%
Cc1ccc(Cn2c(O)c(N=NC(=S)Nc3ccccc3F)c3ccccc32)cc1,11µM*,-24%,-20%,nt,nt,8%
COc1cccc(-c2nn(-c3ccccc3)cc2CN(C)C(C)c2ccncn2)c1 (stereo not drawn),-5%,32%[9.22 µM],-2%[10 µM],nt,nt,9%
COc1ccc(Cc2n[nH]c(=S)n2C)cc1Br,-8%,3%[9.22 µM],-39%[10 µM],nt,nt,18%
CC(C)=NO[C@@H](C)c1cn([C@@H]2COC[C@@H]2O)nn1,15%[13.5 µM],nt,-7%[10 µM],nt,nt,nt
CNc1ccccc1C(C)(C)c1cc(-c2ccco2)n[nH]1,7.9µM*,17%[9.22 µM],26%[10 µM],11,-4%,0%[38.3 µM]
COc1ccccc1-c1c(C)nn2c(C(F)(F)F)cc(-c3ccccc3)nc12,nt,nt,nt,1,nt,nt
CCOc1cccc(-c2nc3ccccc3c(=O)o2)c1,nt,nt,nt,-7,nt,nt
CN1C(=O)CC(C(=O)Nc2ccc(C(=O)O)cc2)SC1=Nc1ccc(Cl)cc1 (stereo not drawn),nt,nt,nt,-1,nt,nt
COc1ccc(C(CC(=O)NCc2ccco2)c2ccc(F)cc2)cc1 (stereo not drawn),1%,-13%,-23%,5,16µM*,4%[38.3 µM]
